Columns and labels:
Details in all cases: concentration: 1 μM, replicates: in singlicate; n = 1
PIP5K1A = test system: PIP5K1A
PIP5K1C = test system: PIP5K1C
PIP5K2B = test system: PIP5K2B
PIP5K2C = test system: T1, PIP5K2C
T1 construct: gene PIP4K2C

PKAC-alpha = test system: T2, PKAC-alpha
T2 construct: gene PRKACA

PKAC-beta = test system: T3, PKAC-beta
T3 construct: gene PRKACB

PKMYT1 = test system: PKMYT1
PKN1 = test system: PKN1
PKN2 = test system: PKN2
PLK1 = test system: PLK1
PLK2 = test system: PLK2
PLK3 = test system: PLK3
PLK4 = test system: PLK4
PRKCD = test system: PRKCD
PRKCE = test system: PRKCE
PRKCH = test system: PRKCH
PRKCI = test system: PRKCI
PRKCQ = test system: PRKCQ
PRKD1 = test system: PRKD1
PRKD2 = test system: PRKD2
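Note: KINOMEscan kinase panel screen.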

SMILES | %Inh (PIP5K1A) | %Inh (PIP5K1C) | %Inh (PIP5K2B) | %Inh (PIP5K2C) | %Inh (PKAC-alpha) | %Inh (PKAC-beta) | %Inh (PKMYT1) | %Inh (PKN1) | %Inh (PKN2) | %Inh (PLK1) | %Inh (PLK2) | %Inh (PLK3) | %Inh (PLK4) | %Inh (PRKCD) | %Inh (PRKCE) | %Inh (PRKCH) | %Inh (PRKCI) | %Inh (PRKCQ) | %Inh (PRKD1) | %Inh (PRKD2)
CS(=O)(=O)c1cccc(CNc2nc(Nc3ccc4c(c3)CCC(=O)N4)ncc2C(F)(F)F)c1 | 61% | 58% | 59% | 69% | 0% | 0% | 0% | 49% | 2% | 0% | 29% | 31% | 51% | 4% | 0% | 0% | 13% | 0% | 0% | 0%
O=C(Nc1n[nH]c2nc(-c3ccccc3O)ccc12)C1CC1 [SB-711880] | 0% | 77% | 0% | 43% | 0% | 0% | 7% | 0% | 0% | 0% | 0% | 0% | 0% | 25% | 0% | 0% | 27% | 0% | 0% | 5%
CC(C)c1nc(-c2ccc(F)c(NS(=O)(=O)c3c(F)cccc3F)c2)c(-c2ccnc(Nc3ccc(N4CCOCC4)nc3)n2)s1 [GSK1804250] | 0% | 46% | 9% | 78% | 1% | 0% | 4% | 59% | 12% | 15% | 0% | 0% | 99.8% | 8% | 7% | 21% | 39% | 0% | 93.6% | 99.4%
CN(C)CCOc1ccc(-c2cc(-c3ccc(Cl)c(O)c3)c(-c3ccncc3)[nH]2)cc1.Cl.Cl [SB-684387] | 45% | 54% | 7% | 20% | 33% | 10% | 0% | 39% | 0% | 3% | 4% | 11% | 31% | 0% | 26% | 2% | 14% | 3% | 14% | 2%
COc1ccc(C2=C(Nc3cccc(O)c3)C(=O)NC2=O)cc1 [SB-390766] | 4% | 82% | 0% | 10% | 0% | 0% | 13% | 0% | 38% | 95.9% | 0% | 0% | 13% | 0% | 49% | 0% | 18% | 0% | 0% | 4%
c1ccc(Oc2ccc(Nc3ccnc4cc(-c5ccc(CN6CCCCC6)o5)ccc34)cc2)nc1 [GW567143] | 9% | 47% | 0% | 48% | 2% | 0% | 0% | 0% | 0% | 5% | 0% | 0% | 44% | 7% | 0% | 5% | 0% | 10% | 0% | 12%
Cc1ccc(NC(=O)c2cccc(N3CCCCC3)c2)cc1-c1ccc(C(=O)NCC2CC2)cc1 [GSK1917008] | 0% | 25% | 8% | 0% | 0% | 14% | 0% | 17% | 0% | 0% | 0% | 0% | 0% | 10% | 3% | 19% | 5% | 0% | 0% | 0%
CNc1nccc(-c2ccc3c(N)n[nH]c3c2)n1 [GSK2206003] | 54% | 60% | 32% | 35% | 23% | 4% | 4% | 0% | 0% | 6% | 0% | 0% | 0% | 27% | 15% | 25% | 17% | 9% | 19% | 20%
O=C1NC(=O)C(c2ccccc2Cl)=C1Nc1cccc(Cl)c1 [SB-342409] | 11% | 15% | 13% | 5% | 0% | 0% | 27% | 100% | 0% | 0% | 0% | 0% | 0% | 0% | 42% | 0% | 9% | 100% | 0% | 0%
CC(C)c1nc(-c2cccc(NS(=O)(=O)c3c(F)cccc3F)c2)c(-c2ccnc(Nc3ccc(N4CCOCC4)nc3)n2)s1.Cl [GSK1723980] | 0% | 20% | 18% | 85% | 0% | 0% | 0% | 16% | 0% | 0% | 0% | 0% | 100% | 0% | 0% | 2% | 20% | 27% | 93.9% | 99.4%

From paper PMC5540273 (PLoS ONE, 2017)
